This is part of a sample that, as a whole, favours compounds with a hit. Of some 83,000 tested, about 20% had one in any assay.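 Assay: single dose, 48 h. Readout: percent growth (0 = no net growth; negative = cell death). Active: <10.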 Unmarked numbers belong to inactive results. Calls of active or inactive are those of the source.
What follows are molecules tested on NCI-H460 lung (assay: NCI-60 one-dose screen, 48 h (100 = growth as untreated, 0 = no growth, -100 = all killed)). Settings: 10 µM unless noted.

| SMILES | growth |
| --- | --- |
| Cc1nc2sc(C(=O)Nc3cccc(Cl)c3C)c(N)c2cc1C(=O)/C=C/c1ccccc1 | -25.3% (active) |
| CN1CCN(Cc2ccc(NC(=O)c3cncc(C#Cc4cnc(N)cc4C#N)c3)cc2C(F)(F)F)CC1 | 7.15% (active) |
| c1cc(OCCN2CCCC2)ccc1CNc1ccc2nc(CCC3CCCCC3)[nH]c2c1 | 52.6% |
| CCN(CC)CCOc1ccc2c(-c3ccccc3)c(-c3ccc(OC)cc3)c(=O)oc2c1 | 57.4% |
| O=C1/C(=C/c2c[nH]c(=O)[nH]c2=O)SC(=S)N1Cc1ccccc1 | 105% |
| CCN(CC)CCCNc1cc(OC)c(OC)c2cccnc12 | 23.4% |
| COc1cc(Cc2cc(OC)c(O)c(OC)c2)cc(OC)c1O | 99.1% |
| CSc1ccc(N2C(=N)C(=S)N(c3ccc(C)cc3)C2=O)cc1 | 102% |
| CCOC(=O)/C(=C(/C)NCC(C)C)c1cc(O)c(O)c2c(C)cc(=O)[nH]c12 | 23.1% |
| C/C(=C(\c1ccc(OCCN2CCCCCC2)cc1)c1ccc(OC(=O)c2ccccc2)cc1)c1ccc(Cl)cc1 | 3.62% (active) |
| COCCn1cc(-c2csc(-c3c[nH]c4ccc(F)cc34)n2)c2cccnc21 | 15.1% |
| Cc1ccc2cnc(N)c(C#Cc3cc(C(=O)Nc4ccc(CN5CCN(C)CC5)c(C(F)(F)F)c4)cnc3C)c2c1 | -83% (active) |
| O=C(NNc1nc2cc(F)ccc2n2c(CN3CCOCC3)ccc12)c1ccccc1 | 0.156% (active) |
| COc1ccc(-c2nc(SCC(=O)Nc3nc4ccc(C)cc4s3)[nH]c(=O)c2C#N)cc1OC | 100% |
